Assay outcomes deposited in PubChem BioAssay by National Center for Advancing Translational Sciences (NCATS).
Shiga inhibitor = Shiga toxin inhibition. Vero cells, Shiga toxin protein synthesis inhibition reporter. inhibition, % at 38.7 µM. 9.2% of 290,000 active. AID 2315; in the data active means inhibition mostly above about 28%, no sharp cut-off; inactive means mostly below about 43%; further: 0% is about no effect
Cycloheximide cs = counter-screen for Shiga toxin inhibitors: cycloheximide protein synthesis inhibition. cell reporter, cycloheximide protein synthesis inhibition counterscreen. 12% of 300,000 active. max response, %. AID 2314; in the data active means max response mostly above about 13%, no sharp cut-off; inactive means mostly below about 14%; further: read at 38.3 µM for the half of the compounds with a filed dose; 0% is about no effect
Marburg entry inh = blocks Marburg virus binding to or entry into cells. Marburg virus pseudotyped entry inhibition, cell reporter. Potency, µM (highest dose often 37.8 µM), without a hit: at the highest dose activity change, negative = inhibition, actives largely listed as inhibitors. 1.8% of 300,000 active. AID 540276; calls by dose curve; tested in HEK293 cells; further: potency means the concentration at half of the fitted maximal effect; on the % scale 0 is the no-effect control and ±100 the full control effect
Pf growth 48h = inhibits P. falciparum growth in the first generation, 48 h. 5.9% of 310,000 active. P. falciparum luciferase growth in erythrocytes, 48 h. AID 504832. Potency, µM (titrated, usually from 28.7 µM), for inactives: at the highest dose activity change, negative = inhibition, most hits filed as inhibitors; further: potency means the concentration at half of the fitted maximal effect; on the % scale 0 is the no-effect control and ±100 the full control effect
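Here the parasites carry a stable luciferase gene and grow inside erythrocytes in Albumax-based RPMI medium with compound for one erythrocytic cycle. Activity is scored as loss of luminescent signal.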
Pf growth 96h = P. falciparum growth inhibition at 96 hour, primary screen for plastid delayed-death inhibitors | 6.9% of 320,000 active | Potency, µM (titrated, usually from 28.7 µM), for the others: at the top dose activity change, negative = inhibition, usual class: inhibitors | P. falciparum luciferase reporter growth, 96 h; further: potency means the concentration at half of the fitted maximal effect; on the % scale 0 is the no-effect control and ±100 the full control effect
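Two parasite generations (96 h, 37 C, 5% CO2) of compound exposure in infected erythrocytes (0.05% parasitemia, 2% hematocrit). Luciferase-reporter P. falciparum; decreased luminescence indicates inhibited growth, aimed at apicoplast-acting delayed death.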
LASV entry inh = inhibitors of Lassa virus binding or cell entry; Lassa virus pseudotype entry inhibition, cell reporter; Potency, µM (highest dose often 37.9 µM), for the others: top-dose activity change, negative = inhibition, most hits filed as inhibitors; 1.2% of 300,000 active; AID 540256; calls by dose curve; tested in HEK293 cells; further: potency means the concentration at half of the fitted maximal effect; on the % scale 0 is the no-effect control and ±100 the full control effect; nearly all actives have a fitted effect of over 50% in size
An asterisk follows results filed as active; i = inactive; ? = inconclusive; . = no result given; [ ] = another dose, or the depositor's remark. Hits are enriched below; roughly 19% of the tested compounds scored in any of these assays. Unless noted, the call rests on the fitted dose curve; in most records, active means well fitted inhibition curve with a large enough effect; inconclusive means small, poorly fitted or top-dose-only effect, or another doubt; inactive means no such curve, though single readings can be large or run the other way.

SMILES	Shiga inhibitor	Cycloheximide cs	Marburg entry inh	Pf growth 48h	Pf growth 96h	LASV entry inh
Cc1ccc(S(=O)(=O)Cc2ccc(C(=O)NCCCN3CCCC3=O)o2)cc1	-10.4	-0.9	-4.6%	.	-23.9%	-12.2%
COC(=O)CNC(=O)CSc1ccccn1	7.9	-1.8	.	10.9%	41.9%	.
CCN(CC)CCN1C(=O)c2oc3ccccc3c(=O)c2C1c1cccc(Br)c1 (stereo not drawn)	25.2	-2.7	-16.5%	?	0.928µM*	-9.2%
O=C(O)c1cc(N/N=C/C=C/c2ccccc2[N+](=O)[O-])ccc1Cl	68.0*	41.8*	.	313.3%	494.5%	.
Cc1cc(N(C)C)ccc1N=Nc1ccc2ncccc2c1	95.4*	52.2*	.	-20.7%	?	.
CC(=O)c1cccc(OCC(O)CN2CC=C(c3ccccc3)CC2)c1 (stereo not drawn)	-11.5	-1.2	-24.0%	?	1.85µM*	-10.0%
COc1ccc(C2(CNC(=O)c3cccc([N+](=O)[O-])c3)CCOCC2)cc1	-7.4	-2.3	3.2%	35.2%	-4.3%	5.6%
COc1cc(/C=C/C(=O)c2ccc(C)c([N+](=O)[O-])c2)cc(OC)c1O	-6.2	-1.0	?	0.0%	-26.0%	-26.5%
Cc1cc(C)n(CCN(C)Cc2cn[nH]c2-c2ccc(F)cc2F)n1	-8.6	1.1	.	-2.7%	?	.
Cc1noc(C)c1CSCC(=O)Nc1ccccc1N1CCCC1	.	.	-17.7%[46.1 µM]	.	.	-11.8%
COc1ccc2ncc(S(=O)(=O)c3ccccc3)c(N3CCN(c4ccccc4)CC3)c2c1	1.3	-1.8	?	7.38µM*	13.1µM*	?
CCOc1ccc(OCCn2ccnc2)cc1	12.6	0.3	?	1.1%	38.5%	6.2%
CCOCCn1c(CN(Cc2ccccc2)Cc2ccccc2)nc2c1c(=O)n(C)c(=O)n2C	-5.1	-9.0	-2.7%	.	1.31µM*	.
C/C(=N\NC(=O)c1cccc(C)c1O)c1ccc(NC(=O)Cc2ccccc2)cc1	45.3*	39.2*	?	5.4%	17.2%	-0.6%
NC(=O)c1c(NC(=O)CSc2nnc(-c3ccco3)n2-c2ccccc2)sc2c1CCC2	7.4	10.0	-18.2%	0.0%	11.5%	-0.7%
CC1CCC2C(C)C(=O)OC3OC4(C)CCC1C32OO4 (stereo not drawn)	8.6	-6.5	-23.2%[46.1 µM]	0.0033µM*	15.9%	-2.9%[46.1 µM]
Cc1[nH]c2ccc(C(=O)OCC(=O)NC3(C#N)CCCCC3)cc2c1C	.	.	?	?	?	6.31µM*
N#C/C(=C\c1ccccc1)C(=O)NC(=O)Oc1ccccc1	-3.8	7.7	?	.	5.4%	-1.4%
O=S(=O)(c1cc(Cl)ccc1Cl)N1CCN(Cc2ccc3c(c2)OCO3)CC1	-9.5	-2.9	-1.1%	.	10.4µM*	.
COc1cc(OC)cc(-n2nnnc2SCC(=O)N2CCCC2)c1	2.1	-3.0	5.9%	14.7%	?	-26.9%
CNC(=S)N(Cc1cccs1)Cc1cc2cc(OC)ccc2[nH]c1=O	-15.0	0.4	?	?	7.38µM*	2.0%
CCCS/C(N)=N/N=C/c1cc(C)ccc1O	144.9*	41.5*	?	270.3%	.	-17.6%
CC(C)(C)C1CCC(=NNS(=O)(=O)c2ccc(Br)cc2)CC1 (stereo not drawn)	-4.5	0.5	4.8%	-5.7%	-14.9%	?
Cc1nc(SCC(=O)N2CCCc3ccccc32)c2oc3ccccc3c2n1	-5.5	3.2	-49.4%	-3.5%	-17.9%	?
Cn1c(SCc2ccccc2)nnc1-c1ccncc1	-8.6	0.4	-9.6%	?	3.5%	27.4%
SMILES	Shiga inhibitor	Cycloheximide cs	Marburg entry inh	Pf growth 48h	Pf growth 96h	LASV entry inh
Cc1cc(NC(=O)c2cccs2)n(-c2nc3ccccc3[nH]2)n1	34.6	8.0	?	?	-22.9%	11.3%
O=c1oc2c(CN3CCN(CCO)CC3)c(O)ccc2cc1-c1ccccc1	.	.	.	.	.	22.4%[46.1 µM]
CCOc1ccc(CCNC(=O)c2cc3c(s2)CS(=O)(=O)C3)cc1OCC	-4.7	-0.9	-14.9%[46.1 µM]	?	24.6%	18.5%[46.1 µM]
Cc1cccc(OCCCn2ccnc2)c1	-12.6	4.2	-4.0%	9.28µM*	0.0%	-5.9%
Cc1cccc(-n2c(-c3csc(C)c3)n[nH]c2=S)c1	-16.6	-2.0	?	4.4%	.	0.1%
Cn1c(SCC(=O)N2CCCC2)nc2ccccc21	-3.4	-2.6	11.4%[46.1 µM]	11.2%	-3.3%	1.2%[46.1 µM]
Cc1[nH]c2ccccc2c1N=Nc1ccccc1C(=O)O	48.3*	16.7*	10.7%	?	10.4µM*	?
CC(C)(C)N1CC(C(=O)Nc2ccc(C#N)cc2)CC1=O (stereo not drawn)	22.5	2.9	1.0%	1.1%	196.5%	16.4%
c1ccc(-c2nnc(-c3ccccc3)o2)cc1	85.5*	30.7*	-14.0%[46.1 µM]	234.3%	143.7%	-25.8%
Cc1ccc(CN2C(=O)CN=C(c3ccccc3)c3ccccc32)cc1	-10.8	-2.0	?	?	-1.5%	-23.0%
Cc1nc2sc3c(c2c(=O)n1N)CCC3	8.5	5.7	12.8%[46.1 µM]	42.1%	22.4%	?
CC(C)Cn1nc(C(=O)NCc2ccccc2CN2CCCC2)c2ccccc2c1=O	.	.	-27.0%	?	?	?
O=C(COC(=O)c1ccccc1F)NC1CCCC1	35.9*	36.6*	10.1%	21.1%	32.0%	17.7%
CN(c1ccc(OCC(=O)Nc2nc3ccccc3s2)cc1)S(=O)(=O)c1ccccc1	-7.9	-2.8	-0.4%	?	5.22µM*	.
Cc1cccc(NC(=O)/C(C#N)=C/c2ccccc2Cl)n1	41.5	10.0	.	28.4%	19.3%	.
O=C(CN1C(=O)COc2ccc(S(=O)(=O)N3CCCCCC3)cc21)N1CCN(c2ccccc2)CC1	.	.	-29.8%[46.1 µM]	.	.	-29.4%[46.1 µM]
Cc1ccc2c(c1)C1CN(C)CCC1N2S(=O)(=O)c1cc(C(F)(F)F)ccc1Cl (stereo not drawn)	.	.	.	9.28µM*	-120.2%	.
CCN1CCN(C(=O)c2cc(COc3c(C)cccc3C)on2)CC1	5.4	18.8*	15.9%[46.1 µM]	5.9%	?	17.8%[46.1 µM]
O=C(c1c[nH]c2ccccc12)C(F)(F)F	28.5	-1.2	.	-15.7%	22.6%	.
Clc1ccccc1-c1nn2c(-c3ccncc3)nnc2s1	-6.8	6.3	7.3µM*	10.4µM*	?	?
O=C(Nc1cccc(-c2nc3ccccc3s2)c1)C1=COCCO1	50.2*	43.8*	18.5%	84.5%	167.8%	?
CCCn1c(C)cc(C(=O)Cn2nnc3ccccc3c2=O)c1C	82.3*	34.7*	14.1µM*	423.0%	i	?
